Experimental data: the supplement of paper PMC13380429
Structures can show the parent of a compound that is named as a salt.

Legend:
[1] = system: Vero E6 infected with SARS-CoV-2; assay: morphology score (similarity to uninfected cells); higher = more like uninfected cells; conditions: 24 h
[2] = system: Vero E6 infected with SARS-CoV-2; assay: SARS-CoV-2 infection rate relative to infected DMSO; higher = more infection, active = 60 or less; conditions: 24 h

Question: For `Nc1nc(=O)c2sc(=O)n([C@@H]3O[C@H](CO)[C@@H](O)[C@H]3O)c2[nH]1` (10 µM), which morphology score [1] is on record?
Answer: Its morphology score is 0.013.

Question: And the SARS-CoV-2 infection rate [2]?
Answer: Its SARS-CoV-2 infection rate is 100% (inactive).

Question: With `CC(C)(N)CC12CC3CC(CC(C3)C1)C2` [somantadine] (10 µM) as the molecule, how does the morphology score [1] read?
Answer: The morphology score was 0.178.

Question: What about the SARS-CoV-2 infection rate [2] of the same molecule?
Answer: The SARS-CoV-2 infection rate was 96% (inactive).

Question: Which results are given for `Oc1nc(O)c2cn[nH]c2n1` [oxypurinol] (10 µM)?
Answer: morphology score [1]: -0.157; SARS-CoV-2 infection rate [2]: 111% (inactive)

Question: Which morphology score [1] does the source give for `CC(C)(C)C(=O)OCOP(=O)(COCCn1cnc2c(N)ncnc21)OCOC(=O)C(C)(C)C` [adefovir-dipivoxil] (10 µM) here?
Answer: Its morphology score is -0.117.

Question: What about the SARS-CoV-2 infection rate [2] of the same molecule?
Answer: Its SARS-CoV-2 infection rate is 124% (inactive).

Question: Which results are given for `Cc1nc(C)c(C)nc1C` [chuanxiongzine] (10 µM)?
Answer: morphology score [1]: -0.146; SARS-CoV-2 infection rate [2]: 118% (inactive)

Question: Which morphology score [1] does the source give for `OCCOCCN1CCN(C(c2ccccc2)c2ccc(Cl)cc2)CC1` (stereo not given) [hydroxyzine] (10 µM) here?
Answer: Its morphology score is 0.0655.

Question: And the SARS-CoV-2 infection rate [2]?
Answer: Its SARS-CoV-2 infection rate is 104% (inactive).

Question: How did the morphology score [1] turn out when `C#CCN1C(C)=C(C(=O)OC)C(c2cccc([N+](=O)[O-])c2)C(C(=O)OCC)=C1C` (stereo not given) (10 µM) was run?
Answer: The morphology score was 0.0591.

Question: What about the SARS-CoV-2 infection rate [2] of the same molecule?
Answer: Its SARS-CoV-2 infection rate is 87.5% (inactive).

Question: `CC(C)(C)C(=O)/C(=N/c1ccc(Cl)cc1)NNc1ccc(Cl)cc1` (10 µM) was tested. Which morphology score [1] did it give?
Answer: Its morphology score is -0.145.

Question: What about the SARS-CoV-2 infection rate [2] of the same molecule?
Answer: Its SARS-CoV-2 infection rate is 114% (inactive).

Question: What does the source list for `C[C@@H]1CN(Cc2ncccn2)C[C@H]1c1nc2c(cnn2C2CCOCC2)c(=O)[nH]1` (10 µM)?
Answer: morphology score [1]: 0.11; SARS-CoV-2 infection rate [2]: 108% (inactive)

Question: What does the source list for `CN(C)C(=O)c1ccc(S(=O)(=O)c2ccc(NC(=O)[C@@](C)(O)C(F)(F)F)c(Cl)c2)cc1` (10 µM)?
Answer: morphology score [1]: 0.28; SARS-CoV-2 infection rate [2]: 104% (inactive)

Question: Which results are given for `CCCCOc1c(C(=O)c2c(F)cc(C)cc2F)c[nH]c2nncc1-2` (10 µM)?
Answer: morphology score [1]: 0.383; SARS-CoV-2 infection rate [2]: 104% (inactive)

Question: How did the morphology score [1] turn out when `O=C(O)CCCO` (10 µM) was run?
Answer: The morphology score was 0.0908.

Question: What about the SARS-CoV-2 infection rate [2] of the same molecule?
Answer: Its SARS-CoV-2 infection rate is 104% (inactive).

Question: Which morphology score [1] does the source give for `CN1C[C@@H]2C[C@H]1CN2c1cc2c(cc1F)c(=O)c(C(=O)O)cn2C1CC1` [danofloxacin] (10 µM) here?
Answer: Its morphology score is 0.319.

Question: And the SARS-CoV-2 infection rate [2]?
Answer: The SARS-CoV-2 infection rate was 100% (inactive).

Question: Which results are given for `Cc1nnc(C(C)C)n1C1C[C@H]2CC[C@@H](C1)N2CC[C@H](NC(=O)C1CCC(F)(F)CC1)c1ccccc1` (stereo in doubt) [maraviroc] (10 µM)?
Answer: morphology score [1]: 0.145; SARS-CoV-2 infection rate [2]: 112% (inactive)

Question: For `CN(C)C(=O)COC(=O)Cc1ccc(OC(=O)c2ccc(NC(=N)N)cc2)cc1` [Camostat mesylate] (10 µM), which morphology score [1] is on record?
Answer: The morphology score was 0.0371.

Question: What about the SARS-CoV-2 infection rate [2] of the same molecule?
Answer: Its SARS-CoV-2 infection rate is 104% (inactive).

Question: For `Cc1ccccc1OCC(O)CO` (stereo not given) [mephenesin] (10 µM), which morphology score [1] is on record?
Answer: Its morphology score is 0.141.

Question: And the SARS-CoV-2 infection rate [2]?
Answer: The SARS-CoV-2 infection rate was 99.5% (inactive).

Question: With `COc1cccc([C@H](O)C2CCN(CCc3ccc(F)cc3)CC2)c1OC` [volinanserin] (10 µM) as the molecule, how does the morphology score [1] read?
Answer: The morphology score was -0.147.

Question: What about the SARS-CoV-2 infection rate [2] of the same molecule?
Answer: Its SARS-CoV-2 infection rate is 110% (inactive).

Question: What does the source list for `CCCCCCCCCCCCCCCCOP(=O)([O-])OCC[N+](C)(C)C` [miltefosine] (0.833333 µM)?
Answer: morphology score [1]: 0.182; SARS-CoV-2 infection rate [2]: 94.5% (inactive)

Question: Which morphology score [1] does the source give for `O=C1O[C@H]([C@@H](O)CO)C(O)=C1O` (10 µM) here?
Answer: The morphology score was 0.1.

Question: And the SARS-CoV-2 infection rate [2]?
Answer: The SARS-CoV-2 infection rate was 111% (inactive).

Question: Which results are given for `N#C[C@H](O[C@@H]1O[C@H](CO[C@@H]2O[C@H](CO)[C@@H](O)[C@H](O)[C@H]2O)[C@@H](O)[C@H](O)[C@H]1O)c1ccccc1` [amygdalin] (10 µM)?
Answer: morphology score [1]: 0.155; SARS-CoV-2 infection rate [2]: 106% (inactive)
